hgDAF-12 ag: activates the H. glycines DAF-12 receptor ligand-binding domain; activation, % at 6.8 µM; HEK293 GAL4-hgDAF12 UAS-luciferase reporter, agonist luminescence; normalized to butyrate control; AID 687014; hit rate 1.8% among 370,000;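 active = activation above a cutoff set at the mean of all screened compounds plus 3 SD, cut at about 10% in these data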;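 also: 0% = DMSO wells and 100% = sodium butyrate wells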
hcDAF-12 act: H. contortus DAF-12 activation, primary screen | HEK293 hcDAF-12 lit1-tk-luc reporter, luminescence; 0% DMSO, 100% Δ7-dafachronic acid | hit rate 1.4% among 370,000 | activation, % at 6.8 µM;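 active = activation above the mean of all tested compounds plus 3 SD, cut at about 5.5% in these data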;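 also: 100% = response to 3 µM Δ7-dafachronic acid high control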
SMARCA2 activ: increases SMARCA2 function in MMTV reporter cells | MG213 cells, MMTV-luciferase reporter, dexamethasone, overnight | activation, % at 9.1 µM | hit rate 1% among 370,000; in the data active = activation above about 7.8%;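 also: 0% = vehicle wells and 100% = reference activator wells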
DAX1 inh-1: inhibitors of DAX1 repression of SF-1 activated StAR promoter | HEK293T StAR-luciferase reporter, SF-1/DAX-1 repression relief | inhibition, % at 6.8 µM | hit rate 1.1% among 370,000;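 active = inhibition above the mean over all tested compounds plus 3 SD, cut at about 3.6% in these data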;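 also: 0% = DAX-1 cells with DMSO and 100% = cells lacking DAX-1 with DMSO; higher inhibition means more luminescence from relief of DAX-1 repression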
DAX1 inh-2: NR0B1 (DAX1) inhibition; inhibition, % at 6.75 µM; hit rate 0.99% among 340,000; P51843; HEK293 Gal4-DAX1 luciferase reporter, luminescence;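 active = inhibition above the mean over all tested compounds plus 3 SD, cut at about 4.2% in these data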;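 also: 0% = DAX1-transfected cells with DMSO and 100% = empty-vector control cells with DMSO; inhibition shows as a rise in luminescence from relieved DAX1 repression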
ssDAF12 agonist: S. stercoralis DAF-12 activation, primary screen; HEK293 ssDAF-12/GRIP1 lit1-tk-luc reporter, luminescence; % of 3 µM dafachronic acid response; activation, % at 6.8 µM; hit rate 1% among 370,000;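 active = activation above the mean over all tested compounds plus 3 SD, cut at about 0.9% in these data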;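 also: 0% = DMSO-only wells and 100% = 3 µM delta7-dafachronic acid wells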
DAX1 conf: confirmation of human DAX1 (NR0B1) inhibitors | shares compounds with DAX1 inh-1 | HEK293T StAR-promoter luciferase reporter, SF-1/DAX-1 repression | inhibition, % at 6.8 µM | hit rate 87% among 2,400 | AID 652134;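 active = inhibition above the average of every tested compound plus 3 SD, cut at about 3.8% in these data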;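 also: 0% = DAX-1 cells with DMSO and 100% = no DAX-1 control cells with DMSO; active compounds raise luminescence by relieving repression of the StAR reporter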
Target sequence (P51843 whole entry, looked up): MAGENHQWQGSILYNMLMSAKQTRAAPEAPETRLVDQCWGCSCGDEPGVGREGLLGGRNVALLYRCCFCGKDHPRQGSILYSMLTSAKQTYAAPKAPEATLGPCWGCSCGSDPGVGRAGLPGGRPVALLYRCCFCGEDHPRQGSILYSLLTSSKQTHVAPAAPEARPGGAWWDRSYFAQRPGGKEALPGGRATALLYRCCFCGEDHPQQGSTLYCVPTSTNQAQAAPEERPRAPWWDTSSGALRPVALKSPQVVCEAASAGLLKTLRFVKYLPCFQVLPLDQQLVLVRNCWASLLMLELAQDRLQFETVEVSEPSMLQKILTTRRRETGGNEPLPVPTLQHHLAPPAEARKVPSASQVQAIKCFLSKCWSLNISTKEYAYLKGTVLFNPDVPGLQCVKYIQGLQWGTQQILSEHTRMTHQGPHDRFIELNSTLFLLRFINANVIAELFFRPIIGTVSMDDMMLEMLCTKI
SF1 AF2mut Luc: counter-screen for DAX1 inhibitors: nonselective inhibitors with SF-1 AF2 mutant; inhibition, % at 6.8 µM; shares compounds with DAX1 inh-1; HEK293 StAR-luciferase, luminescence; hit rate 78% among 2,400;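 active = inhibition above the mean of all tested compounds plus 3 SD, cut at about 3% in these data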;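 also: 0% = DAX-1 transfected cells with DMSO and 100% = cells without DAX-1 with DMSO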
* marks the source's active call; other numbers are inactive results; · = no result given. Compounds with a hit are over-represented: about 4.8% of the library has one in this group of screens.

SMILES	hgDAF-12 ag	hcDAF-12 act	SMARCA2 activ	DAX1 inh-1	DAX1 inh-2	ssDAF12 agonist	DAX1 conf	SF1 AF2mut Luc
Cc1noc(C)c1S(=O)(=O)N1CCCc2nc(-c3ccc(F)cc3)ccc21	-4	-3	-3	-3	·	-2	·	·
COc1ccc(C(=O)Nc2ccnn2C2CCN(C(=O)CCC(F)(F)F)CC2)cc1	9	5	1	5.7*	0	-1	6.4*	8.0*
CCCCC[C@@H](C)N1C[C@H](COCc2ccccc2)Oc2cc(N3CCC[C@@H]3COC)ccc2S1(=O)=O	7	2	7	5.1*	·	0	5.7*	4.3*
CSC(=NC#N)N1CCN(C(c2ccccc2)c2ccccc2)CC1	1	1	-5	-1	0	-1	·	·
Nn1c(SCC(=O)Nc2ccc(OCc3ccccc3)cc2)nnc1-c1cc(-c2ccc(F)cc2)n[nH]1	2	0	-4	-2	·	-1	·	·
O=C([C@@H]1C[C@H]1c1ccccc1)N1CC[C@H]2[C@H](CCCN2Cc2ccc(F)cc2)C1	0	-2	-2	-1	·	-2	·	·
COc1ccc(C(=O)NCC(=O)OCc2ccc(Br)cc2)cc1	0	2	-2	1	0	-2	·	·
Cc1ccc(Cn2cc(CN3CC(N4CCN(C5CCN(C)CC5)CC4)CS3(=O)=O)nn2)cc1 (configuration not stated)	-2	0	-1	4.7*	·	-1	3	4.1*
COC(=O)[C@]12C[C@H](CC(=O)NCCCCc3ccccc3)C(=O)N(Cc3ccc(Cl)cc3Cl)C1=C[C@H](COCc1ccccc1)O[C@@H]2C	0	-1	-3	0	·	-1	·	·
CC(C)C[C@@H](CN1CCC[C@@H]1CN1C(=S)NC[C@@H]1Cc1ccccc1)N1C[C@H](Cc2ccc(O)cc2)N(CC2CCCCCC2)C1=S	1	-2	-6	5.0*	·	-1	-1	0
CCCCNC(=O)C1CCCN1C(=O)Nc1cccc(C)c1 (configuration not stated)	1	2	-3	1	·	-1	·	·
CC(=O)c1c(C)[nH]c(C(=O)Nc2ccc(C)c(C)c2)c1C	9	1	3	4.6*	2	0	10*	7.4*
Cc1cncc(N2CCN(c3ccccn3)CC2)n1	1	0	0	-1	·	-2	·	·
CC1CCc2sc(C(=O)NC(C)C3CCCO3)cc2C1 (configuration not stated)	6	-1	3	5.3*	0	0	4.3*	2
CC(=O)N1CCN(C(=O)c2oc3ccccc3c2C)CC1	1	2	0	5.3*	1	-1	3	3.7*
COc1ccc(C(CNC(=O)c2cccc(S(=O)(=O)Nc3ccccc3OC)c2)N2CCCCC2)cc1 (configuration not stated)	2	0	-2	6.9*	2	-1	5.9*	4.2*
CC(=O)/C=C(/C)NC(Cc1c[nH]c2ccccc12)C(=O)O (configuration not stated)	3	2	-2	1	0	0	·	·
CC(C)[C@@H](C)/C=C/[C@@H](C)[C@H]1CC[C@@H]2[C@]1(C)CCC1[C@]23C=C[C@]2(C[C@@H](O)CC[C@]12C)N(c1cnccn1)O3 (some centres not stated)	2	2	0	4.6*	·	0	0	0
Cc1ccc(CNC(=O)Cc2noc3ccccc23)cc1	11*	3	2	9.5*	0	0	8.2*	4.8*
O=C(CSc1nnc(COc2ccccc2)n1-c1ccccc1)Nc1ccc(S(=O)(=O)Nc2nccs2)cc1	1	0	6	0	·	-2	·	·
O=c1[nH]c(=O)n([C@H]2C[C@H](O)[C@@H](CO)O2)cc1I	10	1	-3	5.6*	0	0	14*	6.1*
O=C(N[C@H]1/C=C\[C@@H](O)CCCC1)OCc1ccccc1	11*	5	7	7.6*	3	1	11*	9.1*
O=C(Cc1ccc(NC(=O)C2CCCN(C(=O)c3ccccc3)C2)cc1)Nc1cccc(C(=O)N2CCCC2)c1 (configuration not stated)	4	-1	-3	-1	·	-1	·	·
